Assay results as given in PubChem BioAssay (Tox21).
Records with an inconclusive call do not appear. Activity calls are given as the source filed them. The call rests on the fitted dose curve.

Assay: qHTS assay to identify small molecule agonists or antagonists of the thyroid stimulating hormone receptor (TSHR) signaling pathway - wild type cell line counter screen (AID 1259384)
Details: HEK293 wild type, cAMP HTRF counter-screen; series mostly up to 92.4 µM
Summary of the method: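 Counter screen in untransfected Hek293: compounds (15-point titration, triplicate) plus phosphodiesterase inhibitor Ro20-1724 added after 18 h plating; 30 min RT. Intracellular cAMP via competitive d2/cryptate immunoassay, 1 h incubation.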

SMILES | outcome
CC1=CC(=O)NS(=O)(=O)O1 | inactive
Cc1cccnc1 | inactive
CC(=O)CC(=O)Nc1ccccc1 | inactive
COc1ccc2cc([C@H](C)C(=O)O)ccc2c1 | inactive
O=C(CC(C(=O)OC1CCCCC1)S(=O)(=O)O)OC1CCCCC1 (centres undefined) | inactive
O=c1[nH]c(=O)n([C@H]2CCCO2)cc1F | inactive
ON=C1CCCCC1 | inactive
O=c1[nH]nnc2ccccc12 | inactive
CN(C)CCC(c1ccc(Cl)cc1)c1ccccn1 (centres undefined) | inactive
CN(C)CCC(c1ccccc1)c1ccccn1 (centres undefined) | inactive
O=C1CCC(N2C(=O)c3ccccc3C2=O)C(=O)N1 (centres undefined) | inactive
CC1CCC2CC1C2(C)C (centres undefined) | inactive
O=C(Oc1ccccc1)c1ccccc1 | inactive
O=C(O)c1ccc(C(=O)O)cc1 | inactive
OCC(CO)(CBr)CBr | inactive
OCCOCCN1CCN(C2=Nc3ccccc3Sc3ccccc32)CC1 | inactive
Cc1occc(=O)c1O | inactive
CCCCC(CC)CO (centres undefined) | inactive
CCCCCCCCCCCCCCCO | inactive
CCCCCC/C(C=O)=C\c1ccccc1 | inactive
Nc1ccccc1[N+](=O)[O-] | inactive
Oc1cccc2ccccc12 | inactive
C=CCNC(N)=S | inactive
COc1ccc(Cl)cc1C(=O)NCCc1ccc(S(=O)(=O)NC(=O)NC2CCCCC2)cc1 | inactive
CCCCC(CC)COC(=O)CS (centres undefined) | inactive
COCCCOc1ccnc(CS(=O)c2nc3ccccc3[nH]2)c1C (centres undefined) | inactive
CCC(O)OCCCOC (centres undefined) | inactive
CCCCCCCCC/C=C/CC1CC(=O)OC1=O (centres undefined) | inactive
Cc1ccc(S(N)(=O)=O)cc1 | inactive
